Each structure is given as a SMILES string. About 83,000 compounds went through this panel and 20% of them were active in at least one assay; those are over-represented in the sample as a whole.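 Plates (96-well) were seeded with cells, treated with compound at one concentration, and incubated for 48 hours before percent growth was determined.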 Unmarked numbers belong to inactive results. Active and inactive are the calls of the source. Rule for the calls: active = growth percent below 10; inactive = the rest.

Among the test systems are HCT-15 colon; HT29 colon; SNB-75 CNS; SNB-19 CNS; U251 CNS; PC-3 prostate; SK-MEL-5 melanoma; UACC-62 melanoma; LOX IMVI melanoma; SK-MEL-28 melanoma; EKVX NSCLC; SN12C renal; UO-31 renal; TK-10 renal; ACHN renal; CAKI-1 renal; A498 renal; CCRF-CEM leukemia; MOLT-4 leukemia.
Common to all, as to test: NCI-60 one-dose screen, 48 h (100 = growth as untreated, 0 = no growth, -100 = all killed)
What all share (conditions): 10 µM unless noted

For the compound `COc1ccc(C(=O)c2cc(OC)c(OC)c(OC)c2)cc1/C=C/C(=O)c1ccc(F)cc1`, the growth with HCT-15 colon is 23.9%; with HT29 colon, 13.6%; with SNB-75 CNS, 58.7%; in the assay with SNB-19 CNS, 71.3%; in the assay on U251 CNS, 34.1%; in the assay on PC-3 prostate, 76.7%. For the same compound, the growth was 57% with SK-MEL-5 melanoma; 45.5% in the assay on UACC-62 melanoma; -56.5% (active) in the assay with LOX IMVI melanoma; 13.1% in the assay on SK-MEL-28 melanoma; 90.1% in the assay on EKVX NSCLC; 64.7% in the assay on SN12C renal. The growth with UO-31 renal is 56.3%; with TK-10 renal, 82.9%; in the assay on ACHN renal, -70.3% (active); with CAKI-1 renal it was 81.5%; with A498 renal it was 80.9%; with CCRF-CEM leukemia, 2.64% (active). Further, the growth with MOLT-4 leukemia is 0.641% (active).

`CCN1CCN(Cc2ccc(Cc3ncc(F)c(-c4cc(F)c5nc(C)n(C(C)C)c5c4)n3)nc2)CC1`: the growth was 32.9% with HCT-15 colon; 13.2% with HT29 colon; 21.2% in the assay with SNB-75 CNS; 47.8% with SNB-19 CNS; 45.7% in the assay with U251 CNS; 38.7% with PC-3 prostate. Moreover, the growth with SK-MEL-5 melanoma is 34.2%; with UACC-62 melanoma, 69.1%; with LOX IMVI melanoma, -80.4% (active); in the assay with SK-MEL-28 melanoma it was 64.4%; in the assay on EKVX NSCLC it was 59.6%; with SN12C renal, 48.9%. Moreover, the growth was 11.8% in the assay with UO-31 renal; 35.1% in the assay on TK-10 renal; 27.3% in the assay with ACHN renal; 24% in the assay on CAKI-1 renal; 34.5% in the assay on A498 renal; 22.3% in the assay with CCRF-CEM leukemia. In addition, in the assay with MOLT-4 leukemia, the growth was 13.4%.

Turning to `O=C(NC[C@H](O)CO)c1ccncc1Nc1ccc(I)cc1F`, the growth with HCT-15 colon is 43.9%; with HT29 colon, 8.1% (active); in the assay on SNB-75 CNS, 73.4%; in the assay with SNB-19 CNS, 51.5%; with U251 CNS it was 55.3%; in the assay with PC-3 prostate it was 86.4%. Moreover, the growth in the assay with SK-MEL-5 melanoma was 44.5%; in the assay with UACC-62 melanoma, -7.65% (active); with LOX IMVI melanoma, 25.2%; with SK-MEL-28 melanoma it was -12.7% (active); in the assay with EKVX NSCLC, 45.1%; with SN12C renal it was 60.3%. The growth with UO-31 renal is 35.1%; in the assay on TK-10 renal, 40.5%; in the assay with ACHN renal it was 41.4%; with CAKI-1 renal, 32.7%; in the assay with A498 renal, -21.9% (active); in the assay with CCRF-CEM leukemia, 102%. Besides, the growth in the assay on MOLT-4 leukemia is 90.3%.

Take `Cc1cc(-c2cc(O)ccc2Cl)cc2nnc(Nc3ccc(OCCN4CCCC4)cc3)nc12`: the growth in the assay with HCT-15 colon was -78.5% (active); in the assay on HT29 colon, -57.1% (active); in the assay on SNB-75 CNS, -90.8% (active); in the assay on SNB-19 CNS, -64.4% (active); with U251 CNS, -74.5% (active); in the assay with PC-3 prostate, -80.5% (active). For the same compound, the growth in the assay with SK-MEL-5 melanoma was -84.9% (active); in the assay on UACC-62 melanoma, -77.7% (active); in the assay with LOX IMVI melanoma, -63.9% (active); in the assay on SK-MEL-28 melanoma it was -72.3% (active); in the assay on EKVX NSCLC, -81.1% (active); with SN12C renal, -79.2% (active). Further, the growth in the assay on UO-31 renal was -87.3% (active); in the assay on TK-10 renal, -82.1% (active); in the assay with ACHN renal, -92.7% (active); in the assay with CAKI-1 renal, -83% (active); with A498 renal it was -68.9% (active); in the assay with CCRF-CEM leukemia it was -51.9% (active). Moreover, in the assay with MOLT-4 leukemia, the growth is -42.9% (active).

`CC(=O)C1CC(C)CCC1C(C)C` (configuration not stated): the growth in the assay on HCT-15 colon is 104%; in the assay on HT29 colon it was 101%; in the assay on SNB-75 CNS it was 81.1%; in the assay with SNB-19 CNS it was 91.1%; in the assay with U251 CNS, 107%; in the assay with PC-3 prostate, 55.4%. Besides, the growth in the assay with SK-MEL-5 melanoma is 98.9%; in the assay with UACC-62 melanoma it was 85.3%; with LOX IMVI melanoma it was 86.6%; with SK-MEL-28 melanoma, 123%; in the assay on EKVX NSCLC it was 106%; in the assay with SN12C renal, 83.8%. Also, the growth was 67.4% in the assay with UO-31 renal; 83.2% with TK-10 renal; 87.8% with ACHN renal; 122% in the assay with CAKI-1 renal; 92.4% in the assay with A498 renal; 70.5% in the assay with CCRF-CEM leukemia. In the assay on MOLT-4 leukemia, the growth was 83.1%.

As for `C#Cc1cccc(Nc2ncnc3cc(OC)c(OCCCCCCC(=O)NO)cc23)c1`, the growth in the assay on HCT-15 colon was 7.16% (active); in the assay with HT29 colon it was -13.4% (active); with SNB-75 CNS it was 2.04% (active); with SNB-19 CNS, 7.79% (active); with U251 CNS, -58.1% (active); in the assay on PC-3 prostate it was 10.4%. The growth was -91.4% (active) with SK-MEL-5 melanoma; -78.3% (active) in the assay on UACC-62 melanoma; -89.3% (active) in the assay on LOX IMVI melanoma; -29.5% (active) in the assay with SK-MEL-28 melanoma; 25% in the assay on EKVX NSCLC; 5.37% (active) in the assay with SN12C renal. Further, the growth was -16.8% (active) with UO-31 renal; -48% (active) in the assay on TK-10 renal; -30.1% (active) in the assay on ACHN renal; -68.6% (active) with CAKI-1 renal; -86.3% (active) in the assay with A498 renal; 3.23% (active) with CCRF-CEM leukemia. Also, the growth with MOLT-4 leukemia is -1.32% (active).

For the compound `C/C=C/C=N/NC(=S)Nc1ccccc1`, the growth in the assay with HCT-15 colon is 99%; in the assay with HT29 colon, 106%; in the assay with SNB-75 CNS it was 80.8%; with SNB-19 CNS, 102%; in the assay on U251 CNS, 88.4%; with PC-3 prostate, 88.2%. Moreover, the growth was 104% in the assay with SK-MEL-5 melanoma; 89.5% in the assay on UACC-62 melanoma; 88.6% in the assay with LOX IMVI melanoma; 97.5% in the assay on SK-MEL-28 melanoma; 101% with EKVX NSCLC; 89.3% in the assay on SN12C renal. For the same compound, the growth is 72.6% in the assay on UO-31 renal; 112% in the assay with TK-10 renal; 99.2% with ACHN renal; 92.1% in the assay with CAKI-1 renal; 120% in the assay with A498 renal; 91.8% in the assay on CCRF-CEM leukemia. For the same compound, in the assay on MOLT-4 leukemia, the growth is 99.2%.

Turning to `COc1ccc2c(OCc3nnc4ccc(-c5ccccc5)nn34)ccnc2c1`, the growth in the assay with HCT-15 colon was 96.9% [2.5 µM]; with HT29 colon, 94.1% [2.5 µM]; with SNB-75 CNS it was 93.5% [2.5 µM]; with SNB-19 CNS it was 106% [2.5 µM]; with U251 CNS, 110% [2.5 µM]; with PC-3 prostate, 96.9% [2.5 µM]. The growth was 91.9% [2.5 µM] in the assay on SK-MEL-5 melanoma; 108% [2.5 µM] with UACC-62 melanoma; 2.5% [2.5 µM] (active) with LOX IMVI melanoma; 111% [2.5 µM] in the assay with SK-MEL-28 melanoma; 104% [2.5 µM] in the assay with EKVX NSCLC; 104% [2.5 µM] in the assay with SN12C renal. The growth is 74.6% [2.5 µM] in the assay with UO-31 renal; 93.7% [2.5 µM] in the assay with TK-10 renal; 97.2% [2.5 µM] with ACHN renal; 74.6% [2.5 µM] in the assay with CAKI-1 renal; 89.1% [2.5 µM] with A498 renal; 102% [2.5 µM] with CCRF-CEM leukemia. Further, the growth in the assay with MOLT-4 leukemia is 72.7% [2.5 µM].

The values above are taken from PubChem BioAssay (NCI).
